Only some compounds are listed: those with a hit (about 0.94% of all), similar ones and a draw of the others.
MazEF act – activators of E. coli MazEF toxin-antitoxin RNase, primary screen, biochemical, fluorescence, uHTS. Endoribonuclease toxin MazF (Escherichia coli (strain K12)), P0AE70. FAM/BHQ RNA-DNA oligo cleavage fluorescence, 5 h. activation, % at 20 µM. 350,000 compounds, 0.32% hits. AID 504720, 2011; in the data active means activation above about 50%
Target sequence (P0AE70 whole entry, looked up): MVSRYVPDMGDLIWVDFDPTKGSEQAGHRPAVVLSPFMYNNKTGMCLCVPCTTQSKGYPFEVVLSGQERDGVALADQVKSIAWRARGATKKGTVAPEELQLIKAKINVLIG
BH1578 lux ind – inducers of Vibrio cholerae quorum light production without autoinducers, primary screen, BH1578 luxS cqsA deficient, single point; 350,000 compounds, 0.16% hits; activation, % at 18.7 µM; V. cholerae BH1578 lux reporter, luminescence, 6 h; AID 588436, 2011; in the data active means activation mostly above about 9.7%, no sharp cut-off
Mtb hypoxia inh – PubChem AID 1159583; M. tuberculosis hypoxia-regulated fluorescent reporter, fluorescence; fluorescence inhibition, % (concentration not given with the values); 300,000 compounds, 0.1% hits; in the data active means fluorescence inhibition mostly above about 23%, no sharp cut-off; inactive means mostly below about 17%
PriA SSB inh – inhibitors of Klebsiella pneumoniae PriA binding to SSB C-terminal tail, primary screen, biochemical, AlphaScreen | AlphaScreen SSBct-PriA binding, biotinylated peptide | inhibition, % at 33 µM | 430,000 compounds, 0.6% hits | AID 1272365, 2023; in the data active means inhibition mostly above about 37%, no sharp cut-off; inactive means mostly below about 20%;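 further: plate controls were negative control peptide for no effect and reference peptide for full effect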
The depositor's hits bear a star; i = inactive; . = not tested or not shown; + = active, no number; ! = not confirmed by another sample.

SMILES	MazEF act	BH1578 lux ind	Mtb hypoxia inh	PriA SSB inh
COc1ccccc1-c1csc(NC(=O)c2ccccc2Cl)n1	.	.	.	-13.0
CCCN1CCCc2cc(CCNS(=O)(=O)c3ccc(Cl)s3)ccc21	.	.	.	+!
Cc1cc2c(=O)n(C)c(SCc3nc4ccccc4[nH]3)nc2s1	.	.	.	-9.0
c1ccc(CN2CN=C(Nc3nc4ccccc4s3)NC2)cc1	55.5*	-6.2	-0.8	-8.0
Brc1nc(-c2ccccn2)n[nH]1	.	.	.	142.0*
Cc1cccc(NC(=O)NCCc2ccc3c(c2)CCCN3C)c1	.	.	.	56.0*
CCOC(=O)C(C)C(C)=NNc1ccc([N+](=O)[O-])cc1[N+](=O)[O-] (stereo not drawn)	.	.	-8.1	66.8*
CC(C)(C)OC(=O)N1CCC(c2cc(C(N)=O)n[nH]2)CC1	.	.	.	39.0*
CCN1C(=O)/C(=C2\C=Cc3ccccc3N2CC)OC1=S	234.6*	-1.7	21.3	40.6
O=C(Nc1nc(-c2ccccn2)cs1)c1ccc([N+](=O)[O-])s1	.	.	.	45.7
O=C(Nc1ccc(N2CCCCC2)cc1)c1ccc([N+](=O)[O-])o1	2.0	i	.	-0.7
COc1ccccc1-c1ccc(=O)n(CC(=O)N2CCN(c3ccc(-c4ccccn4)nn3)CC2)n1	.	.	.	104.0*
CCn1cc(C=C2C(=O)c3ccccc3C2=O)c2ccccc21	+	i	3.3	0.3
O=C(COc1cccc2ccccc12)Oc1ccc([N+](=O)[O-])cc1	.	.	.	6.0
COc1cc2c(cc1OC)-c1c(OC)c(OC)cc3c1[C@H](C2)N(C)CC3	4.7	-10.0	.	73.2*
c1cncc(-c2nnc(-c3ccc4c(c3)OCCO4)o2)c1	.	.	.	-12.0
Nc1nc(N)c2cc(S(=O)(=O)c3ccc4ccccc4c3)ccc2n1	53.0*	-0.6	.	.
O=[N+]([O-])c1ccc(C2CCCCC2=NOCc2ccc(F)cc2)c([N+](=O)[O-])c1 (stereo not drawn)	.	.	16.8	45.2*
Fc1ccc(-[n+]2nc(Nc3ccccc3)sc2-c2c(Cl)cccc2Cl)cc1	-1.1	i	.	45.5*
CCCCCn1c(NS(=O)(=O)c2ccc(C)cc2)c(S(=O)(=O)c2ccccc2)c2nc3ccccc3nc21	.	.	.	51.9
O=c1[nH]c(NN=Cc2ccc3c(c2)OCO3)nc2ccccc12	.	.	-9.0	-1.8
CCN(CC)c1ccc2cc(-c3nnc(-c4ccccc4)o3)c(=O)oc2c1	900.0*	4.5	.	-27.8
CC1CCN(c2cc(N3CCOCC3)c([N+](=O)[O-])cc2F)CC1	6.7	-13.8	.	4.9
N#Cc1cccnc1OC1CCN(C(=O)c2ccc(=O)[nH]c2)CC1	.	.	.	-12.0
O=C(NNC(=O)c1ccccc1O)c1ccc(Cl)cc1	-5.2	-0.3	11.9	-8.1
SMILES	MazEF act	BH1578 lux ind	Mtb hypoxia inh	PriA SSB inh
COc1ccc(CCC(=O)NCCSc2ncc(-c3ccc(OC)cc3)[nH]2)cc1	.	.	.	38.0*
CCOc1ccc2nc(NC(N)=NC(=S)Nc3cccc(C)c3)nc(C)c2c1	.	.	.	8.6
Cc1ccc2c(Nc3ccc(S(N)(=O)=O)cc3)c(C(=O)N3CCOCC3)cnc2n1	.	.	.	-12.0
CCOc1cc2c(cc1/C=C/c1noc(C)c1[N+](=O)[O-])OC(C)C2 (stereo not drawn)	370.5*	-0.1	.	-8.1
O=[N+]([O-])c1ccc(N2CCCC2)c2ncccc12	101.4*	-0.9	23.8	-6.3
CC(C)C(=O)N1CCN(c2ccc([N+](=O)[O-])c(NC(C)c3ccccc3)c2)CC1 (stereo not drawn)	-1.4	i	8.1	48.5*
O=C(c1cc(C2CC2)on1)N(Cc1ccccn1)Cc1ccco1	.	.	.	-13.0
COc1cc(NCCC(=O)c2cccs2)c(OC)cc1Cl	0.9	-0.3	14.6	39.5*
COc1cccc(CNC(=O)Cn2c(=O)nc(NCCC(C)C)c3ccccc32)c1OC	.	.	.	-17.0
Cc1ccc(SCCC(=O)Nc2ccc3sccc3c2)cc1	.	.	.	-14.0
COc1ccc(OC)c(N=c2oc3c(OC)cccc3cc2C(=O)NCc2ccco2)c1	75.5*	i	9.5	9.3
COc1ccc(NC(=O)c2ccc(-c3ccc([N+](=O)[O-])cc3)o2)cc1OC	18.8	-0.6	1.1	8.2
CCN(c1cccc(C)c1)C(C(=O)Nc1ccc(OC)cc1)c1cc2c(cc1[N+](=O)[O-])OCO2 (stereo not drawn)	7.3	-0.3	-1.1	40.1*
CN(C)c1cccc(C(=O)N2CCC(CSCc3ccco3)CC2)c1	.	.	.	29.0*
COc1cc(OC)cc(C(=O)NCCc2ccc3c(c2)CCCN3C)c1	.	.	.	59.0*
O=S(=O)(Cc1cc(F)ccc1F)NCCn1ccn2nccc12	.	.	.	-13.0
CSc1ccc(/C=C(\C#N)c2nc3ccccc3c(=O)[nH]2)cc1	.	.	.	-13.0
Cn1c(=NC(=O)CCSc2ccccc2)sc2ccccc21	.	.	.	-11.0
O=C1NC(=O)C(=Cc2cn(CCOc3ccc4c(c3)OCO4)c3ccccc23)C(=O)N1	528.2*	i	.	-11.3
CCCn1nc([N+](=O)[O-])c(C(C#N)c2nc3ccccc3s2)c(Cl)c1=O (stereo not drawn)	-3.0	i	14.2	55.0*
CC(Nc1cc(N2CCNCC2)ccc1[N+](=O)[O-])c1ccccc1 (stereo not drawn)	11.1	-0.3	7.7	12.7
CNC(=O)c1c(NC(=O)c2cc3cc([N+](=O)[O-])ccc3s2)sc(C)c1C	.	.	.	-3.0
CCn1nc([N+](=O)[O-])c(C(C#N)c2nc3ccccc3n2C)c(Cl)c1=O (stereo not drawn)	1.3	-0.2	11.6	23.5
CCN1CCN(c2nc(-c3ccccn3)nc3ccccc23)CC1	5.0	1.7	5.4	-7.8
CC(C)CS(=O)(=O)C1CN(C(=O)CCc2ccc(Cl)c(C(F)(F)F)c2)C1	.	.	.	-4.0
SMILES	MazEF act	BH1578 lux ind	Mtb hypoxia inh	PriA SSB inh
N#Cc1nc(COc2ccc(Br)cc2)oc1N1CCCCC1	.	.	.	104.2*
COc1ccc(CCNC(=O)NCCc2ccc3c(c2)CCCN3C)cc1	.	.	.	50.0*
COc1cc(C)ccc1S(=O)(=O)NCCCn1ncccc1=O	.	.	.	-20.0
NNc1nccc(Nc2ccccc2C(=O)O)n1	-2.8	i	0.0	59.5*
CCOC(=O)c1c(-c2ccccc2)csc1NC(=O)c1ccc(C(C)(C)C)cc1	.	.	.	-1.0
COc1cc(C=NNc2ccc(S(=O)(=O)Nc3ccccc3C(=O)O)cc2[N+](=O)[O-])ccc1O	2.8	2.4	21.5	49.0*
CCc1cccc(C)c1N(C(=O)Cn1c(COC)nc2ccccc21)C(C)COC (stereo not drawn)	2.6	-0.3	3.9	46.4*
COc1ccc(OCc2nnc(SCC(=O)NCC3CCCO3)n2N)cc1 (stereo not drawn)	-5.6	-0.9	-5.5	-0.9
O=C(Cc1csc(Nc2ccc(F)cc2)n1)NCCc1c[nH]c2ccccc12	.	.	.	8.0
CN(C)C(CNc1ccc(C(F)(F)F)cc1[N+](=O)[O-])c1ccccc1 (stereo not drawn)	-13.9	-0.6	-6.0	48.8*
CN1C=CC=C/C1=C(/C#N)c1nc2ccccc2[nH]1	.	.	.	-11.0
O=C(c1cccc2ccccc12)N1CCC(Oc2cccnn2)CC1	.	.	.	2.0

From PubChem BioAssay
